# Assay outcomes (PubChem BioAssay)
# Most compounds without a hit are left out; they make up all but 2.4% or so of the library.
# ASK1 inh: human ASK1 kinase inhibition, primary screen; inhibition, % at 7.44 µM; 0.99% of 22,000 active; Q99683; AlphaScreen MKK6 phosphorylation by ASK1, luminescence; in the data active means inhibition above about 35%;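 further: 0% = median of compound wells and 100% = no enzyme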
# ULK1 primary: blocks human autophagy kinase ULK1 | AlphaScreen Atg13 phosphorylation by ULK1, luminescence | inhibition, % at 5.96 µM | 1.9% of 30,000 active; in the data active means inhibition above about 43%;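 further: 0% = median of compound wells and 100% = no enzyme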
# Target sequence (O75385 whole entry, looked up): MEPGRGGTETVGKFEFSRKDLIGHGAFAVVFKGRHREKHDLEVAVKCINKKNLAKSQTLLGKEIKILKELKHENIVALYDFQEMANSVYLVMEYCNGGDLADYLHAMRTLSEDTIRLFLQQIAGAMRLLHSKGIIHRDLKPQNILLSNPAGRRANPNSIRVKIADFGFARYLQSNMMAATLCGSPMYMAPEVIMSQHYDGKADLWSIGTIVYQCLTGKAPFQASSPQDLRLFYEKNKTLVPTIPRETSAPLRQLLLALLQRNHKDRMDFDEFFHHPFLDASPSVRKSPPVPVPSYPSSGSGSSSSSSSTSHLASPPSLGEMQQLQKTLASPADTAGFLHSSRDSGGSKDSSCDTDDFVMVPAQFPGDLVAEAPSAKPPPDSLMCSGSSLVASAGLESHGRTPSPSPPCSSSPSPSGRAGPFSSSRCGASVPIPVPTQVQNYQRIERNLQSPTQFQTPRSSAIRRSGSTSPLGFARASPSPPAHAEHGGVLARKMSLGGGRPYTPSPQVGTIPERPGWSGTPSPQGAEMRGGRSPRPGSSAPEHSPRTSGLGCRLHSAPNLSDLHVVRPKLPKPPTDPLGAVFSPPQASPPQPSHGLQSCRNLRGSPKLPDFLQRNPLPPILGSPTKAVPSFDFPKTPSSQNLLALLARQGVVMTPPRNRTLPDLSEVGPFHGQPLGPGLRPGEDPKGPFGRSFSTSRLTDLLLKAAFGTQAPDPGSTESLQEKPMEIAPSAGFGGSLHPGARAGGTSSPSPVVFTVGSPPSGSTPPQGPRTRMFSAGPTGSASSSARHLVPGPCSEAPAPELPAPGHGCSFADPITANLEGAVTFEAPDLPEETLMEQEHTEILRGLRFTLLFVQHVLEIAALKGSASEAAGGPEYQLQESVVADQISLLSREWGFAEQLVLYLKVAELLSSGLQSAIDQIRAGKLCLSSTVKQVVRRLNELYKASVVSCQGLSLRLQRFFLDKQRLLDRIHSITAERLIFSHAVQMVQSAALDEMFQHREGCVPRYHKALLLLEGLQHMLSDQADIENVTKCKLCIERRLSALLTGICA
# TruHits interf: counter-screen for ASK1 inhibitors: AlphaScreen optical interference; IC50, µM; shares compounds with ASK1 inh; AlphaScreen TruHits beads, signal interference counterscreen; 20% of 220 active;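 active means IC50 of 10 µM or lower in the counterscreen; inactive means IC50 above 10 µM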;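 further: loss of AlphaScreen light from TruHits beads alone with no ASK1 enzyme present; potency of signal reduction so a low IC50 flags an assay artifact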
# * = called active by the depositor; i = inactive; . = not tested or not shown; ! = not confirmed by another sample.
SMILES,ASK1 inh,ULK1 primary,others
CNC(=O)c1ccccc1Nc1cc(Nc2ccc(N3CCOCC3)cc2C)ncc1C(F)(F)F,-18,92*,
Cc1ncn(-c2ccc(Nc3ncc4cccc(-c5ccccn5)c4n3)cc2)n1,-31,53*,
CCN(CC)C(=O)C1CCCN(c2nc(C(=O)NCc3cccnc3)cs2)C1 (stereo not given),-16,5,
O=C(NCc1ccccc1)c1ccc2cnc(Nc3ccc(-n4cnc(N5CCOCC5)n4)cc3)nc2c1,9,37,
CC(C)n1cnc2c(Nc3ccc(N4CCOCC4)cc3)nc(NCc3cccnc3)nc21,10,47*,
COc1cc2nc(Nc3ccc(N4CCOCC4)cc3)nc(Nc3ccc(N4CCOCC4)cc3)c2cc1OC,64*,-10,TruHits interf=5.6*
c1cc(-n2cnc3c(Nc4ccc(N5CCOCC5)cc4)nc(N4CCOCC4)nc32)cs1,-10,42,
Cc1nc(C)n(-c2ccc(Nc3ncc4ccc(-c5cn[nH]c5)cc4n3)cc2)n1,-41,36,
COc1ccc(CC(=O)Nc2cc(Nc3ccccc3-c3ncccn3)c(C(F)(F)F)cn2)cc1,11,5,
Cn1cc(-c2cc(Nc3ccc(-n4cnc(-c5ccncc5)n4)cc3)ncc2Cl)cn1,-28,-1,
Nc1cc(N2CCC(N3CCOCC3)CC2)nc(N)n1,2,12,
FC(F)(F)c1ccc(Cn2cnc3c(Nc4ccc5c(c4)OCO5)nc(NC4CCN(Cc5ccccc5)CC4)nc32)cc1,46*,15,TruHits interf=>20
Cn1cc(-c2nc(Nc3ccc(-n4cnc(N5CCC(O)CC5)n4)cc3)ncc2Cl)cn1,-95,71*,
Cc1nc(C)n(-c2ccc(Nc3nccc(-c4cc(-n5cncn5)cc(-n5cncn5)c4)n3)cc2)n1,10,17,
COc1cccc2c1OCC(c1nc3ccc(-c4ccnc(N)n4)cc3[nH]1)C2 (stereo not given),-3,-2,
CCCNC(=O)c1cnc(N2CCC(N3CCOCC3)CC2)s1,-13,-2,
c1cn(-c2ccc(Nc3ncc4ccc(-c5cn[nH]c5)cc4n3)cc2)cn1,25,90*,
COc1ccc(C2C(C#N)=C(N)SC(N)=C2C#N)c(OC)c1C,.,-10,
CNS(=O)(=O)c1ccccc1Nc1nc(Nc2cc(OC)ccc2OC)ncc1Br,-3,64*,
O=C(Nc1nc2c(s1)CN(Cc1ccccc1)CC2)C1CCCCC1,.,0,
c1cc(-c2cncc(N3CCOCC3)c2)nc(Nc2ccc(-n3cncn3)cc2)n1,17,11,
COc1cc2nc(Nc3cccc(N(C)C)c3)nc(Nc3ccc(NC(C)=O)cc3)c2cc1OC,55*,5,TruHits interf=8.7*
Cc1cc(Nc2ccc3c(c2)OCO3)nc(Nc2ccc(N3CCOCC3)cc2)n1,73*,-18,TruHits interf=i
O=C(Nc1ccccc1)c1ccc2nc(Nc3ccc(N4CCOCC4)cc3)sc2c1,17,-4,
Cc1cc(Nc2ccccc2)nc(-c2ccccc2)n1,-8,-10,
SMILES,ASK1 inh,ULK1 primary,others
c1ccc(CN2CCC(Nc3nc(Nc4ccc(N5CCOCC5)cc4)nc4c3ncn4-c3ccccc3)CC2)cc1,32,7,
O=c1[nH]cccc1-c1ccc(Nc2nccc(-c3ccc4nc(C5CC5)[nH]c(=O)c4c3)n2)cc1,43*,70*,TruHits interf=>19
CN(C)c1cccc(Nc2nccc(NCCOc3ccccc3)n2)c1,43*,-3,TruHits interf=i
COc1cc(N2CCN(C)CC2)ccc1Nc1cc(Nc2ccccc2-c2ncccn2)c(C(F)(F)F)cn1,38*,53*,TruHits interf=i
c1ccc(CN2CCC(Nc3nc(N4CCN(Cc5ccc6c(c5)OCO6)CC4)nc4nc[nH]c34)CC2)cc1,14,-7,
COc1cc2nc(Nc3ccc(N4CCOCC4)cc3)nc(NCc3cccc(C(F)(F)F)c3)c2cc1OC,52*!,-15,TruHits interf=6.2*
O=C(Nc1ccc(N2CCOCC2)cc1)c1cnc(N2CCN(c3ccccn3)CC2)s1,0,-6,
CCCCC(=O)Nc1ncc(Cc2ccccc2)s1,.,6,
Cc1noc(C)c1-c1nccc(Nc2ccccc2)n1,-7,-1,
Cc1ccc2c(c1)CC(c1nc3ccc(-c4ccncc4)cc3s1)CO2 (stereo not given),-5,-13,
Cc1cnc(Nc2ccc(-n3ccnc3)cc2)nc1N,-12,23,
c1cc(Nc2ccc3nc[nH]c3c2)cc(Nc2ccc(N3CCOCC3)cc2)n1,11,3,
O=C(Nc1ccc2[nH]ncc2c1)C1CCN(C(=O)C(O)c2ccc(Br)cc2)CC1 (stereo not given),1,-3,
O=C(NC1CC1)c1ccc(-c2cccc(C(=O)NC3CC3)c2)cc1,12,-2,
O=C1CCCN1CCCNc1nc(Nc2ccc3ncccc3c2)nc2c1ncn2-c1ccsc1,32,7,
CC(C)CC(=O)N1c2ccc(S(C)(=O)=O)cc2NC(=O)C1C (stereo not given),.,-8,
Cc1nc(Nc2cc(Nc3ccccn3)c(C(F)(F)F)cn2)cc(-c2cncnc2)n1,22,32,
Cc1ccc(-c2ncn(-c3ccc(Nc4nccc(-c5cncc6ccccc56)n4)cc3)n2)cn1,38*,4,TruHits interf=>19
CCN1CCN(c2cc(C#N)cc(-c3ccnc(Nc4ccc(N5CCOCC5)cc4)n3)c2)CC1,-32,53*,
Cc1ncn(-c2ccc(Nc3ncc4ccnc(-c5ccccc5)c4n3)cc2)n1,2,0,
COc1ccc(-c2nc(C)cc(Nc3ccc(N4CCOCC4)cc3)n2)cn1,27,1,
COc1cc(Nc2nc(NC3CCN(Cc4ccccc4)CC3)c3[nH]cnc3n2)cc(OC)c1OC,18,6,
COc1ccc(CCNc2nc(Nc3ccc(N4CCOCC4)cc3)nc3c2ncn3Cc2ccc(C(F)(F)F)cc2)cc1,72*,-19,TruHits interf=9.5*
c1nc2nc(Nc3ccc(N4CCOCC4)cc3)nc(NC3CC3)c2[nH]1,-12,56*,
Nc1cccc(-c2nc(N)c3ncn(-c4ccsc4)c3n2)c1,-8,3,
SMILES,ASK1 inh,ULK1 primary,others
CCN(CC)C(=O)C1CCCN(c2nc(NC3CCN(Cc4ccccc4)CC3)c3ncn(C(C)C)c3n2)C1 (stereo not given),0,5,
c1ccc(OCCNc2nc(-c3csc4ccccc34)nc3c2ncn3-c2ccsc2)cc1,-1,7,
c1ccc(Nc2ccnc(Nc3ccncn3)n2)cc1,16,45*,
Cc1cc(NCCO)nc(Nc2cnccn2)n1,-7,10,
CN(C)CCNc1cc(-c2cn[nH]c2)ccc1NC(=O)[C@@H]1COc2ccccc2O1,3,8,
Cc1ncn(-c2ccc(Nc3ncc4cccc(-c5ccncc5F)c4n3)cc2)n1,33,51*,
Cc1ncn(-c2ccc(Nc3ncc4ccnc(-c5cnn(C)c5)c4n3)cc2)n1,0,10,
O=C(Cc1cn(-c2ccc(N3CCN(Cc4ccc5c(c4)OCO5)CC3)nn2)c2ccccc12)Nc1ccccc1,-2,0,
FC(F)(F)c1ccc(Nc2nc(NCc3cccc(C(F)(F)F)c3)c3[nH]cnc3n2)cc1,-9,-13,
Cc1nn(C)c(C)c1-c1nc2c(NCc3cccc(C(F)(F)F)c3)ncnc2n1C(C)C,3,-8,
COc1cc2nc(Nc3cccc(N(C)C)c3)nc(Nc3ccccc3)c2cc1OC,42*,-21,TruHits interf=4.3*
COc1cc2nc(Nc3ccc(N4CCOCC4)cc3)nc(Nc3cc(OC)c(OC)c(OC)c3)c2cc1OC,53*,-4,TruHits interf=7.7*
COc1cc(Nc2nc(NCc3ccc4c(c3)OCO4)ncc2C)cc(OC)c1OC,30,23,
O=C1c2c(O)cccc2C(C2OC(CO)[C@@H](O)[C@H](O)[C@H]2O)c2cc(CO)cc(O)c21 (stereo not given in full),.,-1,
